This is an account of results in PubChem BioAssay (NCATS).

Records with an inconclusive call do not appear. Values without a mark were called inactive. The source made the active and inactive calls. The call rests on the fitted dose curve; in most records, active means well fitted curve in the direction sought with a large enough effect; inconclusive means small, poorly fitted or top-dose-only effect, or another doubt; inactive means no such curve, though single readings can be large; an effect the other way counts as inactive or inconclusive.

For test [1], the target named is Calcium and integrin-binding protein 1 (Homo sapiens) (UniProt Q99828). Put plainly: Primary qHTS for Identification of Calcium Integrin Binding Protein 1 (CIB1) Competitor (AID 1508620).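 Further: GST tagged CIB1 binding a fluorescein labelled alphaIIb integrin peptide tracer; top concentration of the series differs between compounds.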 In a few lines:
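Fluorescence polarization competition: GST-tagged CIB1 (1 uM final) preincubated with compound 15 min at room temperature, then FITC-labelled alphaIIb peptide (100 nM final) added. After 15 min at room temperature, polarization read at Ex 480/Em 540.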

A short description of test [2]: Primary qHTS for inhibitors of nuclear receptor binding SET domain protein 2 (NSD2) in an isogenic RCH-ACV NSD2 p.E1099K mutant (9B) (AID 1645876; further: nearly all actives have a fitted effect of over 70% in size; further: potency means the concentration at half of the fitted maximal effect). (In general: Quantitative high-throughput screening tests each substance at several concentrations.)
Test [3] can be described thus: Primary qHTS for inhibitors of nuclear receptor binding SET domain protein 2 (NSD2) in an RCH-ACV wild type WT cells (2C) (AID 1645877). Further: nearly all actives have a fitted effect of over 70% in size. Further: potency means the concentration at half of the fitted maximal effect.

Sequence of Calcium and integrin-binding protein 1 (Homo sapiens) (Q99828 whole entry, looked up): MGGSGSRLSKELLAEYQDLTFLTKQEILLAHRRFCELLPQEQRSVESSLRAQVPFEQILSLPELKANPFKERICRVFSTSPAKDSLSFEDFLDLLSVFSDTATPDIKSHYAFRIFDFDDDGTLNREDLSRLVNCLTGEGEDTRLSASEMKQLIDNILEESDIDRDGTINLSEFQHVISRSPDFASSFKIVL

As for `CC1OC(OC2C(OC3C(O[C@H]4CC[C@@]5(C)C(CC[C@]6(C)C5C(=O)CC5=C7CC(C)(C)CC(O)[C@]7(C)CC[C@]56C)C4(C)C)OC(C(=O)O)C(O)C3O)OCC(O)C2O)C(O)C(O)C1O` (stereo not given in full), the Potency entry in test [1] is “inactive”. Besides, the outcome in test [2] and in test [3] was “inactive [at 9.23 µM]” each time.

Consider `C=C1CCC2[C@](C)(CCC[C@]2(C)C(=O)O)[C@H]1CC/C(C)=C/C(=O)OC` (stereo not given in full), for which the Potency result in test [1], in test [2] and in test [3] was “inactive” throughout.

As for `CC1(CO)CCCC2(C)C1C(OC(=O)c1ccccc1)CC1C(=O)OCC12O` (stereo not given), the Potency result in test [1], in test [2] and in test [3] was “inactive” each time.

Turning to `COC(=O)C1=CO[C@@H](O[C@@H]2O[C@H](CO)[C@@H](O)[C@H](O)[C@H]2O)[C@H]2[C@@H]1[C@H](O)[C@H](O)[C@]2(C)O`, the Potency entry in test [1], in test [2] and in test [3] was “inactive” in each case.

On to `COc1c2c(c(C)c3c1C(=O)OC3)OC1(C)CC(O)C34OC(OC)(CCC3(C)C1C2)OC4(C)CO` (stereo not given), for which the Potency result in test [1], in test [2] and in test [3] was “inactive” each time.

As to `O=C1NC(=O)/C(=C/c2cccc(C(F)(F)F)c2)S1`, the Potency entry in test [1], in test [2] and in test [3] was “inactive” throughout.

`CC1(C)C=Cc2c(ccc3c2N=C2C(C)(C)[C@@H]4C[C@]56CCCN5C(=O)[C@@]4(C[C@]23O)NC6=O)O1`: the Potency entry in test [1], in test [2] and in test [3] was “inactive” throughout.

As for `C[C@H]1[C@H](C)CC[C@]2(C(=O)O)CC[C@]3(C(=O)O)C(=CCC4[C@@]5(C)CC[C@H](O[C@@H]6O[C@@H](C)[C@H](O)[C@@H](O)[C@H]6O)C(C)(C)C5CC[C@]43C)[C@H]12` (stereo not given in full), the Potency entry in test [1], in test [2] and in test [3] was “inactive” in each case.

Consider `C[C@@]1(C(=O)O)CCC[C@@]2(C)C3=CC[C@H]4C[C@@]3(CC[C@H]12)CC4(O)CO` (stereo not given in full), for which the Potency result in test [1], in test [2] and in test [3] was “inactive” each time.

With `C=Cc1ccc(O[C@@H]2O[C@H](CO[C@@H]3O[C@@H](C)[C@H](O)[C@@H](O)[C@H]3O)[C@@H](O)[C@H](O)[C@H]2O)cc1`, the Potency result in test [1], in test [2] and in test [3] was “inactive” each time.

Consider `C=C1C2CCC3C(CCC4[C@@]3(C)CCC[C@@]4(C)C(=O)O)(C2)[C@@H]1OC(=O)/C(C)=C\C` (stereo not given in full), for which the Potency result in test [1], in test [2] and in test [3] was “inactive” throughout.

For the molecule `Cn1cc(-c2c[nH]c3ncnc(N4CCOCC4)c23)cn1`, the Potency entry in test [1] and in test [2] was “inactive” throughout. Besides, the Potency in test [3] was 23.1 µM (active).

Turning to H-DPPDPDRFYGMM-NH2, the Potency entry in test [1], in test [2] and in test [3] was “inactive” throughout.

In the case of `C[C@H]1[C@H](C)C[C@@H](C(=O)O)C2CC[C@]3(C)C(=CC[C@@H]4[C@@]5(C)CC[C@H](O)C(C)(C)[C@@H]5CC[C@]43C)[C@@H]21` (stereo not given in full), the Potency result in test [1], in test [2] and in test [3] was “inactive” throughout.

Regarding `C=C1C(OC(C)=O)CCC2(C)CCC(C(C)(C)O)CC12` (stereo not given), the Potency result in test [1], in test [2] and in test [3] was “inactive” throughout.

In the case of `CC(C)(OC1OC(CO)C(O)C(O)C1O)C1CCC(O)(CO)C2CC(=O)C(C)(O)C2C1` (stereo not given), the Potency result in test [1], in test [2] and in test [3] was “inactive” in each case.

As for `O=C(C[C@@H]1C(C(=O)O)=CO[C@@H](O[C@@H]2O[C@H](CO)[C@@H](O)[C@H](O)[C@H]2O)/C1=C\CO)OCCc1ccc(O)cc1`, the Potency result in test [1], in test [2] and in test [3] was “inactive” in each case.

As to `OC[C@@]1(O)CO[C@H](OC[C@H]2O[C@@H](OCCc3ccccc3)[C@H](O)[C@@H](O)[C@@H]2O)[C@@H]1O`, the Potency result in test [1], in test [2] and in test [3] was “inactive” in each case.

Consider `COc1cc(O[C@@H]2O[C@H](CO[C@H]3OC[C@](O)(CO)[C@H]3O)[C@@H](O)[C@H](O)[C@H]2O)cc(OC)c1O`, for which the Potency result in test [1], in test [2] and in test [3] was “inactive” in each case.

Regarding `CCC/C=C/C=C/C1CC(O)C(O)C(=O)C1CO` (stereo not given), the Potency entry in test [1], in test [2] and in test [3] was “inactive” throughout.

For `CC1C2=CC(=O)OC2(O)CC2C1CCC1C(C)(C)CCC(O)C21C` (stereo not given), in test [1], the Potency result was “inactive”. Also, the figures for the Potency in test [2] and in test [3] were 14.2 µM (active) and 8.98 µM (active), respectively.

Consider `CC/C=C\C(O)C(O)C1=C(C)C(=O)C2(O1)C(=O)NC(OC)(C(=O)c1ccccc1)C2O` (stereo not given), for which the Potency result in test [1], in test [2] and in test [3] was “inactive” throughout.

On to `CC1(C)CCC2(C(=O)O)CCC3(C)C(=CCC4C5(C)CCC(O)C(C)(CO)C5C(O)CC43C)C2C1` (stereo not given), for which the Potency entry in test [1], in test [2] and in test [3] was “inactive” throughout.

With `CC1(CO)CCCC2(C)C3COC(=O)C3=CC(O)C12` (stereo not given), the Potency result in test [1], in test [2] and in test [3] was “inactive” throughout.

For the molecule `CC(CC(C)O[C@@H]1O[C@H](CO)[C@@H](O)[C@H](O)[C@H]1O)OC(=O)/C=C/c1ccc(O)cc1` (stereo not given in full), the Potency result in test [1], in test [2] and in test [3] was “inactive” in each case.
